Compound activity from PubChem BioAssay.
TGFb inhibitor = qHTS for Inhibitors of TGF-b; HepG2 CAGA-GFP TGF-b/SMAD3 reporter, GFP fluorescence, 18 h; TGF-beta stimulated, 500 pg/mL final; actives 1.2% (n = 410,000); Potency, µM (top dose mostly 46.1 µM), usual class: inhibitors; AID 588855, 2011; further: nearly all actives have a fitted effect of over 65% in size
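Inhibition was scored as loss of TGF-beta-induced (500 pg/mL final, 18 hours, 37 degrees C) GFP in HEPG2 cells carrying a CAGA-GFP reporter, in DMEM with 1% FBS. Well GFP was summed per cell; Activity was normalised to unstimulated and stimulated DMSO wells, then concentration-response fitting.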
IL1B secr inh = qHTS for Inhibitors of Inflammasome Signaling: IL-1-beta AlphaLISA Primary Screen; actives 4.7% (n = 360,000); THP-1 LPS/ATP IL-1B secretion, AlphaLISA, 16 h; active compounds read low; activity change, % at 57.5 µM; AID 743279, 2014; in the data active means activity change below about -50%; inconclusive means mostly about -30% to -49%
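Secreted IL-1B measured by AlphaLISA bead assay after 16 h compound exposure of THP-1 cells; compounds (final up to 57.5 uM) added 1 h before LPS (250 ng/mL) and ATP (1.25 mM) stimulation; lower signal means less secretion.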
HepG2 tox = qHTS for Inhibitors of TGF-b: Cytotox Counterscreen. AID 588856, 2011. Potency, µM (doses to about 46.1 µM), usual class: cytotoxic. HepG2 CAGA-GFP viability, ATP luminescence, 18 h. actives 0.76% (n = 410,000)
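CellTiter-Glo luminescence gave cytotoxicity after 18 hours at 37 degrees C. The cells were HepG2 CAGA-GFP in 1% FBS DMEM, stimulated with 500 pg/mL TGF-beta after compound addition. %Activity was normalised to no-cell wells (complete cell-killing) and DMSO (no toxicity), and curves were fitted and classified.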
TDP1 cell noCPT = qHTS for Inhibitors of human tyrosyl-DNA phosphodiesterase 1 (TDP1): qHTS in cells in absence of CPT; DT40 Tdp1-/- hTDP1 cells, no CPT, ATP luminescence, 48 h; Potency, µM (doses to about 46.2 µM), usual class: inhibitors; actives 15% (n = 420,000); further: nearly all actives have a fitted effect of over 55% in size
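Luminescent ATP content (CellTiter-Glo) served as the growth readout. Knockout chicken DT40 cells expressing human TDP1 were exposed to compounds without camptothecin for a minimum 48 hr at 37 °C.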
TDP1 inh = qHTS Assay for Inhibitors of Tyrosyl-DNA Phosphodiesterase (TDP1); Potency, µM (doses to about 130 µM), usual class: inhibitors; recombinant TDP1, AlphaScreen DNA substrate cleavage; Tyrosyl-DNA phosphodiesterase 1 (Homo sapiens), Q9NUW8; AID 485290, 2010; actives 0.28% (n = 350,000); further: nearly all actives have a fitted effect of over 40% in size
Target sequence (Q9NUW8 whole entry, looked up): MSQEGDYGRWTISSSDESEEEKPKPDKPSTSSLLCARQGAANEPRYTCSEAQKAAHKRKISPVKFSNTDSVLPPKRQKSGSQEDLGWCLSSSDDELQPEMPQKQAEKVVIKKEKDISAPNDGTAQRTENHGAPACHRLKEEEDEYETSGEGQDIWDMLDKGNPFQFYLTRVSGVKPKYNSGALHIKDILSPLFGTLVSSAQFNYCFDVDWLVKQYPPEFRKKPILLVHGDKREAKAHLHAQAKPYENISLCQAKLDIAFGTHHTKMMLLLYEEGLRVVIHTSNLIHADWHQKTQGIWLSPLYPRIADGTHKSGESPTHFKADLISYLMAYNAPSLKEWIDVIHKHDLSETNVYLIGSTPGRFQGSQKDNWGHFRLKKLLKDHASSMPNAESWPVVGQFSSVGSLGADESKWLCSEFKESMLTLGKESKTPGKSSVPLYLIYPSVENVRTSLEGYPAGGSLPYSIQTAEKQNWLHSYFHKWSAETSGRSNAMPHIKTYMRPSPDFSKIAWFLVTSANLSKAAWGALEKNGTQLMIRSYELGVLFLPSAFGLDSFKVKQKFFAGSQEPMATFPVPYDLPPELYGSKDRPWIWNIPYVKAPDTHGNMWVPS
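Signal: AlphaScreen proximity between streptavidin donor and anti-FITC acceptor beads on intact substrate. Reaction: Tdp1 1 nM, substrate 15 nM final, 5 min RT after 15 min compound preincubation.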
TDP1 cell CPT = qHTS for Inhibitors of human tyrosyl-DNA phosphodiesterase 1 (TDP1): qHTS in cells in presence of CPT; chicken DT40 Tdp1-/-;hTDP1 cells + 20 nM CPT, ATP luminescence, 48 h; Potency, µM (titrated, usually from 46.2 µM), actives largely listed as inhibitors; actives 12% (n = 420,000); AID 686979, 2013; further: nearly all actives have a fitted effect of over 55% in size
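Cell growth measured by CellTiter-Glo luminescence after a minimum 48 h, 37 C compound exposure with 20 nM CPT in Tdp1-knockout DT40 cells stably expressing hTDP1, seeded 400/well; qHTS titration format.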
A number is an active result; – = inactive; ? = inconclusive; · = no result shown; [ ] = another dose, or the depositor's remark. In the library only some 19% were active in any assay of this set; here they are far more common. Unless noted, the call rests on the fitted dose curve; in most records, active means well fitted curve in the direction sought with a large enough effect; inconclusive means small, poorly fitted or top-dose-only effect, or another doubt; inactive means no such curve, though single readings can be large; an effect the other way counts as inactive or inconclusive.

SMILES	TGFb inhibitor	IL1B secr inh	HepG2 tox	TDP1 cell noCPT	TDP1 inh	TDP1 cell CPT
O=C(COc1ccccc1C(=O)NCc1ccncc1)Nc1ccc(Br)cc1	–	–	–	–	–	–
C[C@@H]1C=CCC(=O)OC[C@H](C)C(=O)OC[C@H]2O[C@H]1C=C[C@@H]2O	·	·	·	·	–[21 µM]	·
NNC(=O)c1cc(-c2ccc(N)cc2)nc2ccc(Br)cc12	?	–	–	14.6µM	–	?
N#Cc1c(-c2ccccc2)c(-c2ccccc2)nn(CC(=O)NNC(=O)Nc2ccc(Cl)cc2)c1=O	?	·	–	23µM	–	?
CSc1ccc(CNC(=O)C2(C)CCCN2CC(C)C)cc1 (stereo unspecified)	–	–	–	16µM	·	18µM
O=C(NCc1ccccc1CN1CCCC1)c1ccc(Cl)c(N2CCCC2=O)c1	–	–	–	–	–	–
COc1cc(Nc2nc(SCC(=O)c3ccc(Cl)c(Cl)c3)nc3ccccc23)cc(OC)c1	?	·	–	0.65µM	–	1.3µM
COc1ccc(N(C)C(=O)c2cc3c(s2)-c2ccccc2OC3)c(OC)c1	?	-73	–	9.2µM	·	15µM
CCN(CC)S(=O)(=O)c1ccc(N/N=C(\C)c2ccc(OC)cc2O)nc1	8.9µM	–	–	29µM	–	3.3µM
Cc1cc(C)n(-c2nc3ccccc3nc2Nc2cccc(C)c2C)n1	–	·	–	–	–	–
CS(=O)(=O)Nc1c(O)ccc2c1CCC[C@H]2C1=NCCN1	·	·	·	–	–	–
Cc1[nH]c2ccccc2c1C(=O)COC(=O)c1ccccc1SCC(=O)N1CCCC1	–	·	–	11.2µM	·	?
Cc1cc2c(cc1S(=O)(=O)Nc1ccc(C(C)C)cc1)OCCN2C	?	·	–	16.4µM	·	?
CCCCNC(=S)N1CCN(C(c2ccccc2)c2ccccc2)CC1	–	–	–	?	–	?
Cc1cc(OC(C)C(=O)Nc2ccccc2C(=O)N2CCCC2)ccc1Cl (stereo unspecified)	?	–	–	?	–	?
CCNC1=C(Cl)C(=O)c2ccccc2C1=O	?	–	13µM	23µM	–	18µM
Cc1cc(NC(=O)c2nn(C)c(C)c2Br)no1	–	–	–	–	–	–
Cc1nc(Cl)cc(N/N=C/c2ccc(O)cc2)n1	–	–	–	?	–	–
CCc1ccc(C2CC(=O)c3c([nH]c(C(=O)OCC4CCCCC4)c3C)C2)cc1 (stereo unspecified)	–	·	–	?	–	–
Clc1ccc(NC2(c3nnnn3C3CCCCC3)CCCCC2)cc1	–	–	–	20.6µM	–	18.4µM
CCCN(C(=O)CCc1nc(-c2ccc(C)cc2)no1)c1ccc(OCC)cc1	?	·	–	?	–[12.3 µM]	16µM
CCc1ccc(C(O)c2ncc(-c3ccc(C(F)(F)F)cc3)[nH]2)cc1 (stereo unspecified)	16µM	–	–	?	·	?
Cc1onc(-c2ccccc2Cl)c1C(=O)OCN1C(=O)c2ccccc2C1=O	–	–	–	?	–	–
CC(C)CC1C(=O)N(Cc2cn(Cc3ccco3)nn2)CCS(=O)(=O)N1Cc1ccc(-c2cccc(N(C)C)c2)cc1 (stereo unspecified)	–	–	–	13µM	·	?
CCCCc1nc2c(c3c1CC(C)OC3)CN(CCOc1ccccc1)CC2 (stereo unspecified)	·	·	·	·	–[21 µM]	·
SMILES	TGFb inhibitor	IL1B secr inh	HepG2 tox	TDP1 cell noCPT	TDP1 inh	TDP1 cell CPT
C=CCn1c(SCC(=O)Nc2ccc(S(N)(=O)=O)cc2)nnc1-c1cnccn1	–	–	–	–	–	–
COc1ccccc1NC(=O)c1sc2nc(C)c(C(=O)Nc3ccc(C)cc3C)c(-c3ccco3)c2c1N	–	·	–	?	–	?
Cc1cccc(NC(=O)NNS(=O)(=O)c2ccc(F)cc2)c1	–	–	–	–	–	–
O=C(Nc1ccccc1)C12CC3CC(C1)CC(n1cnc([N+](=O)[O-])n1)(C3)C2	–	–	–	–	–	–
CCCCCC(=O)Nc1ccc(N2CCN(CC)CC2)c(Cl)c1	–	–	–	?	–	35µM
CCOC(=O)c1c(CSc2ccccc2)n(C)c2cc(Br)c(O)c(CN(C)C)c12	?	-86.0	–	14.6µM	–	20.6µM
O=C(C[C@H]1C/C=C\C[C@H](Cc2ccc(F)cc2)C(=O)O[C@@H](c2ccccc2)CNC1=O)N[C@@H](CO)Cc1ccccc1	?	–	–	12µM	–	21µM
CCOC(=O)C12CC1/C(=N\O)c1ccccc1O2 (stereo unspecified)	·	·	·	–	–	–
CCOc1ccc(NC(=O)CN(C)C(=O)c2ccc3[nH]c4c(c3c2)CC(C)CC4)cc1OCC (stereo unspecified)	–	–	–	–	·	?
COc1cc(NC(=O)c2csc(N)n2)cc(C(=O)Nc2cccc(C(F)(F)F)c2)c1	?	–	–	2.91µM	–	4.61µM
Cc1csc(NC(=O)c2ccc3nc[nH]c3c2)n1	–	–	–	23.1µM	·	?
CCn1c(N2CCN(C(=S)Nc3ccc(OC)cc3)CC2)nc2ccccc21	–	–	–	14.6µM	–	14.6µM
NCCSc1c(-c2ccccc2)[nH]c2ccccc12	–	–	–	21µM	·	?
CC1(OC(=O)c2ccc(Cl)nc2)C(=O)C=c2cc(-c3ccsc3)ncc2=C1OC(=O)C1CCCC1 (stereo unspecified)	·	·	·	·	–[12.3 µM]	·
COCCN1C(=O)N[C@@H](CCc2ccccc2)C(C(=O)OC)=C1C	·	·	·	·	–	·
COCCNc1nc(C)nc2c1nc(-c1ccccc1)n2CC1CCN(C)CC1	·	·	·	·	–	·
Cc1cc(NC(=O)CSc2nc3ccsc3c(=O)n2CCCC(=O)NCCc2ccccc2)no1	–	–	–	?	–	?
CC(=O)Nc1ccc(SCC(Cc2ccccc2)N2CCN(CCc3ccccc3)CCC2=O)cc1 (stereo unspecified)	?	·	–	·	–	·
